# Screening results (PubChem BioAssay)
# FBPA coupling cs: qHTS Assay for Inhibitors of Fructose-1,6-bisphosphate Aldolase from Giardia Lamblia: Coupling assay counterscreen; coupling enzyme system counterscreen, AmpLite Red fluorescence; activity change, negative = inhibition, % at 58.2 µM, hits read low; 290,000 tested, 0.67% active; AID 2472, 2010; in the data active = activity change below about -30%
#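 Final compound at 57.5 uM, incubated 10 min at RT with coupling enzyme reagent (glyceraldehyde-3-phosphate), then 20 min with substrate and AmpLite Red detection. Fluorescence read at 525/598 nm; tests interference with the coupling assay, not aldolase inhibition.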
# Tau fibril ThT: qHTS for Inhibitors of Tau Fibril Formation, Thioflavin T Binding; Potency, µM (titrated, usually from 57.4 µM), without a hit: at the highest dose activity, negative = inhibition, hits mostly inhibitors; Microtubule-associated protein tau (Homo sapiens), P10636; recombinant tau K18 P301L, heparin-induced fibrillization, ThT fluorescence; 270,000 tested, 2.1% active; note: potency is the fitted concentration of half-maximal effect; nearly all actives have a fitted effect of over 55% in size
# Target sequence (P10636 561-689 P618L limits assumed): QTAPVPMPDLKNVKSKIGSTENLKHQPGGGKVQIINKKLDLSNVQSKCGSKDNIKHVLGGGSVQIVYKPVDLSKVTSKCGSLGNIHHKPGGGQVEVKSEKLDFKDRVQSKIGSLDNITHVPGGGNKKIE
#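 In this qHTS, human K18 P301L tau is incubated with compound and heparin for 6 hr at 37 C, and Thioflavin T fluorescence then reports fibril load.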
# Tau fluor counter: Counterscreen qHTS for Inhibitors of Tau Fibril Formation, Fluorescence Polarization. tau K18 P301L Alexa594 fluorescence, heparin fibrillization. Potency, µM (titrated, usually from 57.7 µM), inactives show at the highest dose activity change, negative = decrease. 280,000 tested, 0.93% active. AID 1463, 2008; note: potency is the fitted concentration of half-maximal effect; nearly all actives have a fitted effect of over 55% in size
#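 Human tau K18 P301L (15 uM unlabeled, 0.24 uM Alexa 594-labeled) in 100 mM sodium acetate pH 7 with 20 uM heparin, 6 hr at 37 C. ThT 30 uM added, 1 hr ambient; Alexa 594 FP and total fluorescence read at 555/632 nm.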
# Sfp PPTase inh: qHTS Assay for Inhibitors of Bacillus subtilis Sfp phosphopantetheinyl transferase (PPTase); Biochemical Sfp PPTase activity, qHTS; Potency, µM, inactives show largest response in the series, negative = inhibition, actives largely listed as inhibitors; 310,000 tested, 3.5% active;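 note: the enzyme is Sfp with the accession as filed and its product quenches rhodamine fluorescence; potency is the fitted concentration of half-maximal effect; 0% = enzyme reaction without inhibitor and -100% = no enzyme wells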
#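 Reaction rates are the 30-min fluorescence difference (ex 525, em 598 nm) in wells containing 15 nM Sfp, 5 uM rhodamine-CoA and 12.5 uM BHQ-2-YbbR at pH 7.6 with 10 mM MgCl2.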
# Tau fibril FP: qHTS for Inhibitors of Tau Fibril Formation, Fluorescence Polarization; Microtubule-associated protein tau (Homo sapiens), P10636; K18 P301L tau heparin fibrillization, Alexa594 FP, 6 h; Potency, µM (top dose mostly 57.7 µM), without a hit: top-dose activity, negative = inhibition, most hits filed as inhibitors; 280,000 tested, 0.39% active; AID 1468, 2008; note: potency is the fitted concentration of half-maximal effect; nearly all actives have a fitted effect of over 55% in size
#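 Quantitative HTS format: compounds meet 15 uM recombinant K18 P301L tau and Alexa 594-tau tracer in 100 mM sodium acetate pH 7; 20 uM heparin triggers fibrillization at 37 C over 6 hr; FP gives the signal.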
# * marks the source's active call; other numbers are inactive results; ? = inconclusive; / = no result given; [ ] = another dose, or the depositor's remark. Compounds with a hit are over-represented: about 5.2% of the library has one in this group of screens. Unless noted, calls come from the whole dose curve; as a rule, active = well fitted curve in the direction sought with a large enough effect; inconclusive = small, poorly fitted or top-dose-only effect, or another doubt; inactive = no such curve, though single readings can be large; an effect the other way counts as inactive or inconclusive. Unless noted, % is set by controls: 0 for no effect and ±100 for the full control effect.
SMILES,FBPA coupling cs,Tau fibril ThT,Tau fluor counter,Sfp PPTase inh,Tau fibril FP
CCCCN1C(=O)C2Cc3c([nH]c4ccccc34)CN2C1=S (stereo not drawn),-7.2,?,?,56.2µM*,7.7%
Cc1ccc(OCC(=O)c2ccc(Cl)s2)c([N+](=O)[O-])n1,-16.8,14.1µM*,?,20µM*,?
CCOC(=O)/C(C#N)=C/c1ccc(OC(=O)c2ccccn2)cc1,0.0,?,20.8%,50.1µM*,0.1%
O=[N+]([O-])c1cc(Cc2ccccc2)cc(C=Nc2ccc(N3CCOCC3)cc2)c1O,-4.3,10µM*,?,-16.8%,?
S=P(c1ccc(N2CCOCC2)cc1N1CCOCC1)(N1CCOCC1)N1CCOCC1,1.5,-2.0%,0.1%,35.5µM*,-5.8%
O=C1Nc2ccccc2N=C(c2ccccc2)C1Br (stereo not drawn),-23.1,?,-20.4%,44.7µM*,?
CC(=O)c1ccc(NC(=O)CN2CCN(CC(=O)Nc3ccc(C(C)=O)cc3)CC2)cc1,-0.5,/,/,9.7%,/
COc1cccc(NC(=O)Cn2c(=O)n(-c3cccc(OC)c3)c(=O)c3sc4ccccc4c32)c1,/,15.4%,-22.4%,/,?
CCCCOC(=O)CNc1n[nH]c(=S)[nH]c1=O,1.0,-5.1%,-0.7%,56.2µM*,5.8%
CC(C)CNC(=O)COC(=O)c1c2c(nc3ccccc13)/C(=C/c1cccs1)CC2,-3.9,?,?,44.7µM*,-6.9%
O=C(O)c1ccc(Cn2cc(/C=C\[N+](=O)[O-])c3ccccc32)o1,11.3,/,/,-26.5%,/
CC1=CC(=O)C(C(C)C)=C/C1=N/OS(=O)(=O)c1ccccc1,-73.1*,14.1µM*,?,-26.9%,?
CCc1c2c(nc3c(C(C)C)cccc13)-c1cccc(=O)n1C2,0.5,?,-15.3%,50.1µM*,-5.7%
Cc1sc2ccccc2[n+]1CC(=O)O,5.0,28.2µM*,-16.3%,2µM*,31.6µM*
CCc1ccc2c(Cl)c(C(=O)N/N=C/c3c[nH]c4ccccc34)sc2c1,-1.7,10µM*,11.2µM*[quencher],10.4%,?
CCOC(=O)c1c(NC(=O)c2ccoc2C)sc2c1CCC2,3.1,-4.8%,-3.9%,25.1µM*,-3.0%
COc1ccc(C(=O)/C(=C/O)N=Nc2ccc(F)cc2)cc1,4.3,28.2µM*,-29.2%,-3.9%,-9.1%
COc1ccc(CCNC(=O)c2ccc(Cn3c(=O)c4ccccc4n(CC(=O)C(C)(C)C)c3=O)cc2)cc1OC,/,0.7%,-23.2%,/,-4.5%
N#C/C(=C\Nc1ccc2cn[nH]c2c1)c1nc(-c2ccccc2)cs1,-3.1,-11.8%,?,56.2µM*,-16.5%
Nc1nc(O)c(N=Nc2ccc(S(N)(=O)=O)cc2)c(=O)[nH]1,-0.5,/,/,-7.3%,/
CN1N=C(C(C)(C)C)CC1=O,-31.8*,-13.2%,-5.3%,8.2%,-2.4%
COc1ccc2nc(SCC(=O)NC3CCCC3)c(C)cc2c1,4.1,/,/,13.8%,/
COc1ccc(N=N/C(=C\O)C(=O)c2cccs2)cc1,-0.7,12.6µM*,?,-10.1%,3.9%
O=C(O)CCCN1C(=O)/C(=C/c2cn(-c3ccccc3)nc2-c2cccs2)SC1=S,7.6,15.8µM*,-4.4%,-28.5%,?
CCOc1cc(/C=N/NC(N)=O)cc(Br)c1OCc1ccccc1F,2.1,-9.6%,?,-1.0%,?
Cc1cc(C(=O)Nc2ccccc2C)c2ccccc2n1,0.9,/,/,5.4%,/
COc1ccc(-c2nnc(SCC(=O)c3ccc(NC(C)=O)cc3)o2)cc1OC,/,?,3.8%,/,2.2%
O=C(NCCc1ccccc1)c1sc2ncccc2c1-n1cccc1,/,-7.6%,-3.3%,/,3.8%
